Test results reported in PubChem BioAssay (NCATS).
Results filed as inconclusive are left out. Active and inactive are the calls of the source. Unless noted, calls follow the shape of the dose curve; as a rule, active = well fitted cell-killing curve with a large enough effect; inconclusive = small, poorly fitted or top-dose-only effect, or effect the other way; inactive = no such curve, though single readings can be large or run the other way.

Key:
[1] = Quantitative High-Throughput drug screen in 47 multiple myeloma cell lines against the NCATS MIPE library collection: OCIMY5_PLB cell viability assay (AID 1918988); also: nearly all actives have a fitted effect of over 65% in size; also: potency is read from the fitted curve at half-maximal effect
How it was run: (§1)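 Readout: median RLU from CellTiter-Glo after 5 min at room temperature. Preceding step was 48 h drug treatment of 500 cells/well at 37 °C, 5% CO2, with DMSO-only and media-only control wells.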

[2] = Quantitative High-Throughput drug screen in 47 multiple myeloma cell lines against the NCATS MIPE library collection: SKMM1_PLB cell viability assay (AID 1919863); details: SKMM1 myeloma viability, CellTiter-Glo ATP, 48 h; viability: stronger effect = lower value; also: nearly all actives have a fitted effect of over 35% in size; also: potency is read from the fitted curve at half-maximal effect
How it was run: as §1

[3] = Quantitative High-Throughput drug screen in 47 multiple myeloma cell lines against the NCATS MIPE library collection: U266_ATCC cell viability assay (AID 1919864); also: nearly all actives have a fitted effect of over 35% in size; also: potency is read from the fitted curve at half-maximal effect
How it was run: as §1

[4] = Quantitative High-Throughput drug screen in 47 multiple myeloma cell lines against the NCATS MIPE library collection: VP6_DJ cell viability assay (AID 1919867); also: nearly all actives have a fitted effect of over 40% in size; also: potency is read from the fitted curve at half-maximal effect
How it was run: as §1

[5] = Quantitative High-Throughput drug screen in 47 multiple myeloma cell lines against the NCATS MIPE library collection: UTMC2_PLB cell viability assay (AID 1919868); details: CellTiter-Glo ATP luminescence, 48 h; viability (% of DMSO control): at 45.8 µM (top of the series); also: nearly all actives have a fitted effect of over 55% in size; also: potency is read from the fitted curve at half-maximal effect
How it was run: as §1

[6] = Quantitative High-Throughput drug screen in 47 multiple myeloma cell lines against the NCATS MIPE library collection: OPM1_PLB cell viability assay (AID 1918989); also: nearly all actives have a fitted effect of over 40% in size; also: potency is read from the fitted curve at half-maximal effect
How it was run: as §1

[7] = Quantitative High-Throughput drug screen in 47 multiple myeloma cell lines against the NCATS MIPE library collection: PE2_PLB cell viability assay (AID 1919869); also: nearly all actives have a fitted effect of over 35% in size; also: potency is read from the fitted curve at half-maximal effect
How it was run: as §1

[8] = Quantitative High-Throughput drug screen in 47 multiple myeloma cell lines against the NCATS MIPE library collection: OPM2_DSMZ cell viability assay (AID 1919872); also: nearly all actives have a fitted effect of over 30% in size; also: potency is read from the fitted curve at half-maximal effect
How it was run: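 We plated 500 myeloma cells per well, pinned in MIPE 4.0 compounds, and incubated for 48 hours at 37C. ATP was then quantified with CellTiter-Glo, with DMSO and media-only wells defining 100% and 0%.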

[9] = Quantitative High-Throughput drug screen in 47 multiple myeloma cell lines against the NCATS MIPE library collection: KMS11_JCRBsus cell viability assay (AID 1919873); also: nearly all actives have a fitted effect of over 50% in size; also: potency is read from the fitted curve at half-maximal effect
How it was run: as §1

[10] = Quantitative High-Throughput drug screen in 47 multiple myeloma cell lines against the NCATS MIPE library collection: KMS28BM_JCRB cell viability assay (AID 1919874); also: nearly all actives have a fitted effect of over 35% in size; also: potency is read from the fitted curve at half-maximal effect
How it was run: as §1

[11] = Quantitative High-Throughput drug screen in 47 multiple myeloma cell lines against the NCATS MIPE library collection: XG6_PLB cell viability assay (AID 1919865); also: nearly all actives have a fitted effect of over 40% in size; also: potency is read from the fitted curve at half-maximal effect
How it was run: as §1

[12] = Quantitative High-Throughput drug screen in 47 multiple myeloma cell lines against the NCATS MIPE library collection: XG1_PLB cell viability assay (AID 1919866); also: nearly all actives have a fitted effect of over 35% in size; also: potency is read from the fitted curve at half-maximal effect
How it was run: as §1

[13] = Quantitative High-Throughput drug screen in 47 multiple myeloma cell lines against the NCATS MIPE library collection: PCM6_Riken cell viability assay (AID 1919870); also: nearly all actives have a fitted effect of over 30% in size; also: potency is read from the fitted curve at half-maximal effect
How it was run: as §1

[14] = Quantitative High-Throughput drug screen in 47 multiple myeloma cell lines against the NCATS MIPE library collection: RPMI8226_ATCC cell viability assay (AID 1919871); also: nearly all actives have a fitted effect of over 30% in size; also: potency is read from the fitted curve at half-maximal effect
How it was run: as §1

[15] = qHTS drug screen for cell cycle checkpoint inhibitors in PARPi-resistant BRCA-mutant ovarian cancer cell lines. (AID 1963452; calls by dose curve); details: PEO1/OlaR viability, CellTiter-Glo luminescence, 96 h, stronger effect = lower value
How it was run: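 PEO1, PEO4 and PEO1/OlaR ovarian cancer cells, 600 per well, exposed 96 h at 37C to a dilution series. Viability read by CellTiter-Glo luminescence, normalized to DMSO and empty wells; activity summarized as Z-AUC.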

[16] = qHTS for identification of novel therapeutic agents for treatment of microphthalmiaassociated transcription factor (MiT) renal cell carcinoma (RCC) (AID 1963991; calls by dose curve; also: potency is read from the fitted curve at half-maximal effect); details: CellTiter-Glo, 48 h; for z-score: stronger effect = lower value
How it was run: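 Three TFE3-fusion RCC cell lines (UOK109, UOK124, UOK145), 500 cells/well, were exposed to the 1912-compound MIPE 4.0 library for 48 hours at 37 C. Viability was read by CellTiter-Glo luminescence, normalised to DMSO (100%) and empty wells (0%), with 11-concentration curve fits.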

[17] = measured here: PEO1 parental Z-AUC
[18] = TFE3-RCC UOK109 viability, measured here: UOK109 Z-AUC
[19] = TFE3-RCC viability, measured here: UOK124 Z-AUC
[20] = TFE3-RCC viability, measured here: UOK145 Z-AUC

CC[C@H]1C=CC=CC[C@@H](C)[C@H](O)[C@@](C)(O)C(=O)[C@@H](C)[C@H](O)[C@@H](C)C(=O)[C@@H](C)[C@H](O)[C@@H](C)C=CC(=O)O[C@@H]2[C@@H](C)[C@H](CC1)O[C@]1(CC[C@H](C)[C@H](C[C@@H](C)O)O1)[C@H]2C
Potency [1]: 0.0017 µM (active) | Potency [2]: 20.9 µM (active) | Potency [3]: 20.9 µM (active) | Potency [4]: 0.001 µM (active) | Potency [5]: 0.001 µM (active)

C=C[C@@H]1CN2CCC1C[C@@H]2[C@@H](O)c1ccnc2ccccc12 (stereo not given in full)
Potency [1]: 20.9 µM (active) | Potency [6]: 16.6 µM (active) | Potency [2]: 23.5 µM (active) | Potency [3]: 13.2 µM (active) | Potency [7]: 23.5 µM (active) | Potency [8]: 20.9 µM (active) | Potency [9]: 20.9 µM (active) | Potency [10]: 23.5 µM (active)

O=S(=O)(F)Cc1ccccc1
Potency [1]: inactive | Potency [6]: 13.2 µM (active) | Potency [11]: 0.743 µM (active) | Potency [12]: 0.235 µM (active) | Potency [4]: inactive | Potency [13]: 2.64 µM (active) | Potency [14]: inactive | Potency [8]: inactive | Potency [9]: inactive | Potency [10]: inactive | Z-AUC [15]: -0.434 (inactive) | Z-AUC [15, 17]: -0.355 | Z-AUC ([15]; measured here: PEO4 Z-AUC): 0.278 | z-score [16, 18]: 0.128 | z-score [16, 19]: -1.89 | z-score [16, 20]: 0.531

CC(N[C@H]1C[C@H]1c1ccccc1)c1ccc2c(c1)OCCO2 (stereo not given in full)
Potency [1]: 2.96 µM (active) | Potency [6]: inactive | Potency [3]: 14.8 µM (active) | Potency [11]: inactive | Potency [7]: inactive | Potency [14]: inactive | Potency [8]: inactive | Potency [9]: inactive | Potency [10]: inactive

CC(C)N[C@@H]1CCn2c(=O)[nH]c3cccc(c32)[C@@H]1O
Potency [1]: 0.118 µM (active) | Potency [6]: 11.8 µM (active) | Potency [3]: 1.66 µM (active) | Potency [11]: 2.35 µM (active) | Potency [12]: 3.32 µM (active) | Potency [5]: 10.5 µM (active) | Potency [7]: 4.18 µM (active) | Potency [13]: 5.26 µM (active)

C[C@]12COC(=O)C[C@@H]1CC[C@@H]1[C@H]2CC[C@@]2(C)[C@H]1CC[C@]2(C)O
Potency [1]: inactive | Potency [6]: inactive | Potency [3]: inactive | Potency [12]: inactive | Potency [7]: inactive | Potency [8]: inactive | Potency [9]: inactive | Potency [10]: inactive | z-score [16, 18]: 0.93 | z-score [16, 19]: 0.76 | z-score [16, 20]: 0.397

CCNC(=O)C[C@@H]1N=C(c2ccc(Cl)cc2)c2cc(OC)ccc2-n2c(C)nnc21
Potency [1]: 0.209 µM (active) | Potency [2]: 0.469 µM (active) | Potency [3]: 0.372 µM (active) | Potency [4]: 0.296 µM (active) | Potency [7]: 2.96 µM (active) | Potency [14]: 1.18 µM (active) | Potency [9]: 0.105 µM (active) | Z-AUC [15]: -0.661 (inactive) | Z-AUC [15, 17]: -0.0106 | Z-AUC ([15]; measured here: PEO4 Z-AUC): -0.343

O=c1[nH]c2ccccc2n1C1CCN(Cc2ccc(-c3[nH]c4cc5ncnc5cc4nc3-c3ccccc3)cc2)CC1
Potency [1]: 16.6 µM (active) | Potency [6]: 2.64 µM (active) | Potency [2]: 20.9 µM (active) | Potency [12]: 7.43 µM (active) | Potency [4]: 9.35 µM (active) | Potency [5]: 13.2 µM (active) | Potency [13]: 13.2 µM (active) | Potency [14]: 13.2 µM (active) | Potency [8]: 18.7 µM (active) | Potency [9]: 20.9 µM (active) | Potency [10]: 18.7 µM (active) | Z-AUC [15]: -0.823 (inactive) | Z-AUC [15, 17]: -0.392 | Z-AUC ([15]; measured here: PEO4 Z-AUC): -0.582

COc1ccc2c(c1)CN(C)CC2c1ccc(Cl)c(Cl)c1 (stereo not given)
Potency [1]: 11.8 µM (active) | Potency [6]: 18.7 µM (active) | Potency [4]: 14.8 µM (active) | Potency [9]: 14.8 µM (active)

CC=C(C)C(=O)N[C@@H](c1ccccc1)[C@@H](O)C(=O)O[C@H]1C[C@@]2(O)[C@@H](OC(=O)c3ccccc3)[C@@H]3[C@]4(OC(C)=O)CO[C@@H]4C[C@H](O)[C@@]3(C)C(=O)[C@H](OC(C)=O)C(=C1C)C2(C)C
Potency [1]: inactive | viability [2]: 60.8% (inactive) | Potency [4]: inactive | Potency [5]: inactive | Potency [7]: inactive | Potency [13]: inactive | Potency [14]: inactive | Potency [9]: inactive

CC(=Cc1csc(C)n1)[C@@H]1C[C@H]2O[C@@H]2CCC[C@H](C)[C@@H](O)[C@@H](C)C(=O)C(C)(C)[C@@H](O)CC(=O)O1
Potency [1]: inactive | viability [2]: 81.4% (inactive) | Potency [11]: inactive | Potency [4]: inactive | Potency [14]: inactive | Potency [8]: inactive | Potency [9]: inactive | Potency [10]: inactive

CC(C)[C@H]1C(=O)N[C@H](CO)Cc2c[nH]c3cccc(c23)N1C
Potency [1]: inactive | Potency [6]: 0.372 µM (active) | Potency [3]: inactive | Potency [4]: inactive | Potency [13]: 0.264 µM (active) | Potency [8]: 0.0662 µM (active) | Potency [9]: inactive | Z-AUC [15]: 0.277 (inactive) | Z-AUC [15, 17]: -0.654 | Z-AUC ([15]; measured here: PEO4 Z-AUC): -0.578

C[C@]12Cc3cn[nH]c3C[C@@H]1CC[C@@H]1[C@H]2CC[C@@]2(C)[C@H]1CC[C@]2(C)O
Potency [1]: 13.2 µM (active) | Potency [2]: 3.32 µM (active) | Potency [3]: inactive | Potency [11]: inactive | Potency [7]: inactive | Potency [13]: inactive | Potency [8]: inactive | Potency [10]: inactive

C[C@H]1CCCC=CC2C[C@H](O)C[C@@H]2[C@H](O)C=CC(=O)O1 (stereo not given in full)
Potency [1]: inactive | Potency [6]: inactive | Potency [3]: inactive | Potency [11]: inactive | Potency [12]: inactive | Potency [4]: inactive | Potency [5]: inactive | Potency [7]: inactive | z-score [16, 18]: -3.99 | z-score [16, 19]: -3.69 | z-score [16, 20]: -5.31

CC[C@@H]1[C@@H](C)O[C@@](O)([C@@H](C)[C@H](O)[C@H](C)[C@H]2OC(=O)C=CC=C[C@@H](C)[C@@H]([C@@H](C)[C@@H](O)[C@H](C)[C@@]3(O)C[C@H](O[C@H]4C[C@H](O)[C@H](O)[C@H](C)O4)[C@H](CC)[C@@H](C)O3)OC(=O)C=CC=C[C@@H]2C)C[C@H]1O[C@H]1C[C@H](O)[C@H](O)[C@H](C)O1
Potency [1]: 0.372 µM (active) | Potency [6]: 1.05 µM (active) | Potency [2]: 0.662 µM (active) | Potency [12]: 0.469 µM (active) | Potency [4]: 0.469 µM (active) | Potency [5]: 1.05 µM (active) | Potency [7]: 0.833 µM (active) | Potency [14]: 0.372 µM (active) | Potency [8]: 0.372 µM (active) | Potency [9]: 0.418 µM (active) | Potency [10]: 0.372 µM (active) | Potency ([16]; TFE3-RCC UOK109 viability): 1.05 µM (active) | z-score [16, 18]: -1.85 | z-score [16, 19]: -2.49 | z-score [16, 20]: -1.57
